# From PubChem BioAssay
# Sampled rows, rich in hits. Any-hit rate of the full collection: about 3.5%.
# TEAD-YAP inh: TEAD-YAP interaction inhibition, primary screen, TEAD-YAP interaction inhibitor project, luminescence, HEK-TIYL cells; TEAD-Gal4/YAP UAS-luciferase luminescence; inhibition, % at 9.12 µM; 640,000 compounds, 1.4% hits; in the data active = inhibition above about 32%
# FBW7 activator: FBW7 E3 ligase activators, primary screen, biochemical, AlphaScreen, human. 650,000 compounds, 0.13% hits. normalized activity (activation), % at 26.1 µM. AID 1259310, 2017. AlphaScreen FBW7–phospho-cyclin E peptide binding, activator screen; in the data active = normalized activity above about 1.9%;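 note: purified mutant Fbw7 with reduced substrate affinity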
# GPR151 activ: activators of human GPR151, primary screen, cell-based, PathHunter beta-arrestin, luminescence. G-protein coupled receptor 151 (Homo sapiens), Q8TDV0. activation, % at 11.2 µM. PathHunter beta-arrestin GPR151 cells. 650,000 compounds, 1% hits; in the data active = activation above about 4.9%
# Target sequence (Q8TDV0 whole entry, looked up): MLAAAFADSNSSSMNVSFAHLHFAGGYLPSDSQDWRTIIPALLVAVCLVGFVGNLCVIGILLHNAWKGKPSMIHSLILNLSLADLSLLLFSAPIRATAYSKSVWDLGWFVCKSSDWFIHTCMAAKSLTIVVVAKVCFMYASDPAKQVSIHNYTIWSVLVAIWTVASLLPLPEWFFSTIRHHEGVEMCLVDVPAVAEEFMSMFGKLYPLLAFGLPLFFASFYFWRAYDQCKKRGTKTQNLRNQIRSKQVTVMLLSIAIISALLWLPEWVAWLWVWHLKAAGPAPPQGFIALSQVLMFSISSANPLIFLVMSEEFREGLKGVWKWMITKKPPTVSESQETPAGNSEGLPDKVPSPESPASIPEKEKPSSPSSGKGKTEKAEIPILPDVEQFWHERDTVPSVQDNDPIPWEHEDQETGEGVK
# MITF primary: MITF inhibitors, primary screen, biochemical, AlphaScreen, human. 650,000 compounds, 0.91% hits. Microphthalmia-associated transcription factor (Homo sapiens), O75030. inhibition, % at 2.6 µM. AlphaScreen MITF homodimerization, bead proximity signal. AID 1259374, 2018; in the data active = inhibition above about 50%
# A number is an active result; n = inactive; x = not tested or not shown; ! = repeats disagree.
SMILES,TEAD-YAP inh,FBW7 activator,GPR151 activ,MITF primary
COc1cc(Nc2cc(C)nc(N3CCc4ccccc4C3)n2)cc(OC)c1OC,n,n,n,n
CCCCOC(=O)Nc1nnc(C(C)C)s1,n,n,n,n
CCc1ccc(CN2CCC(C(=O)N3CCN(CC)CC3)CC2)cc1,n,n,n,n
Cc1cc(OCCOCCNCCN)cc(C)c1Cl,n,n,n,n
COc1ccc(-c2cnn3c(N4CCC[C@H]4CO)ccnc23)cc1,57.0,n,n,n
COc1ccc(S(=O)(=O)Oc2ccccc2NC(C)=O)cc1C,45,n,n,n
NC(=O)[C@@H]1CCCN1C1CCN(c2cccc(NC(=O)CCCc3ccccc3)c2)CC1,39,n,n,n
OC(COCc1ccccc1)Cn1cnc2ccccc21 (configuration not stated),n,n,n,n
CN(C)S(=O)(=O)c1ccc(C(=O)Nc2ccc(-c3nc4ccccc4[nH]3)cc2)cc1,n,5.0,n,n
Cc1ccc(C(=O)Nc2sc3c(c2C(=O)O)CCCC3)o1,40,n,n,n
O=C(Nc1ccc(Br)cn1)c1ccccc1[N+](=O)[O-],54,n,n,n
Cc1ccc(CNc2cc(C)nc(-n3nc(C)cc3C)n2)cc1,67,n,n,n
COC(=O)Cc1c(C)c2ccc(OCC(=O)c3ccc(F)cc3)cc2oc1=O,n,n,n,n
COc1cc(/C=C2/C(=O)ON=C2c2ccccc2)cc(OC)c1OC,n,n,n,56.4
Cc1sc2nc(C)n(C3CCN(C(=O)c4cc(C(C)(C)C)[nH]n4)CC3)c(=O)c2c1C,n,n,n,n
COc1cccc(/C=C2/SC(=O)NC2=O)c1OC,n,n,n,n
CCc1cc2c(=O)c(-c3ccc4c(c3)OCCCO4)coc2cc1OC(C)C(=O)OC (configuration not stated),n,n,n,n
O=C(Nc1nc(-c2ccccc2)cs1)c1ccccc1[N+](=O)[O-],n,n,n,n
CCOc1cc(/C=N/N=C(N)N)ccc1OCc1ccccc1,39.7,n,n,n
OCCC1CCCCN1c1ccnc2c(-c3ccc4c(c3)OCO4)cnn12 (configuration not stated),43,n,n,n
Cc1ccc(C)n1-c1ccc(Br)cc1C(=O)O,n,n,n,82
Cc1ccnc(NC(=O)CCC(=O)N(CC(=O)NCCc2ccccc2)C2CCCC2)c1,n,n,n,n
CC(C)(C)P(=NC(=S)NCCCO)(N1CCCCCC1)N1CCCCCC1,72.6,n,n,n
CCNc1nc(C)cc(NCc2ccccc2)n1,n,n,n,n
N#CC1=C(SCC(=O)Nc2ccccc2[N+](=O)[O-])NC(=O)CC1c1ccccc1F (configuration not stated),34,n,n,n
SMILES,TEAD-YAP inh,FBW7 activator,GPR151 activ,MITF primary
COc1ccc(-n2ncc3c(Nc4cccc5c4CCCC5)ncnc32)cc1,47.1,n,n,n
CCOC(=O)c1ccc(N2C(=O)/C(=C\c3ccco3)C(C(=O)OC)=C2C)cc1,n,n,n,66.7
CC(C)CC(=O)Nc1ccc(C(=O)COC(=O)CNC(=O)c2cccc(F)c2)cc1,n,n,n,n
CC(=O)c1ccc(N2CCN(Cc3coc4ccc(Cl)cc4c3=O)CC2)cc1,n,n,n,n
Oc1ccc(CCNc2ccnc(Nc3ccc(N4CCOCC4)cc3)n2)cc1,45,n,n,n
COC(=O)C1=C(C)NC2=C(C(=O)CC(c3cccs3)C2)C1c1cccs1 (configuration not stated),n,n,n,n
COc1cc(O)cc(OC)c1OC,63,n,n,n
COc1cc(NC(=O)c2cncc(-c3cccc(C(C)=O)c3)c2)cc(OC)c1OC,59.3,n,n,n
CCCCCSc1nnc2c(n1)OC(c1cccs1)N(C(C)=O)c1ccccc1-2 (configuration not stated),n,n,n,n
CCc1ccc(C2=Nc3ccccc3NC(c3ccc(Cl)cc3)C2)cc1 (configuration not stated),n,n,n,n
CCOC(=O)c1ccccc1NS(=O)(=O)c1ccc(OCC)cc1,47.7,n,n,n
Cc1cccc(S(=O)(=O)NCCc2cn3ccc(C)cc3n2)c1,n,n,n,n
CCOc1ccc(-c2cc(=O)c3ccc(NC(=O)c4ccncc4)cc3o2)cc1,n,n,n,n
COc1ccc(-n2nnnc2SCc2ccc(Cl)cc2)cc1,53.0,n,n,n
CCN1CCN(c2cc(F)cc(-c3ccnc(Nc4ccc(-n5nc(C)nc5C)cc4)n3)c2)CC1,68,n,n,n
Cc1cc(NCc2ccccc2)nc(Nc2ccc(-n3ccnc3)cc2)n1,35,n,n,n
COc1ccc(C(=O)[C@@H]2[C@@H](c3cccc(Br)c3)C(C#N)(C#N)[C@H]3C=Cc4ccccc4N23)cc1,64.2,n,n,n
O=C(O)c1ccc(N/N=C/c2c(F)cccc2Cl)cc1,36.1,n,n,n
CCC(NC(=O)c1sc2ncnc(N3CCN(C)CC3)c2c1C)c1cccs1 (configuration not stated),n,n,n,n
CCOc1ccc(C2C(C#N)=C(N)N(c3ccc(OC)cc3)C3=C2C(=O)CC(C)(C)C3)cc1 (configuration not stated),47,n,n,n
CCCC1=NN2C(=N)/C(=C/c3ccc(Sc4ccc(Cl)cc4)o3)C(=O)N=C2S1,n,n,n,n
Cc1ccnc(NC(c2cccnc2)c2ccc3cccnc3c2O)c1 (configuration not stated),n,n,n,66
O=C(Nc1ccc(-c2nc3ccccc3[nH]2)cc1)c1ccc(=O)n(Cc2ccccc2)n1,34,n,n,n
Cc1ccc(-c2nc(CS(=O)CC(=O)NCC3CCCO3)c(C)o2)cc1 (configuration not stated),n,1.9,n,n
O=C(CSCC(=O)Nc1ccc2nc(SCC(=O)Nc3ccccc3)sc2c1)Nc1ccc2ccccc2c1,n,n,n,n
SMILES,TEAD-YAP inh,FBW7 activator,GPR151 activ,MITF primary
CCn1nnc2c(NCc3ccc4[nH]c(C)cc4c3)ncnc21,65,n,n,n
c1cncc(CNc2nc(NCCN3CCOCC3)c3ncn(-c4ccsc4)c3n2)c1,n,n,n,n
Cc1nn(C)c(C)c1-c1nc(NC2CC2)c2ncn(-c3ccsc3)c2n1,40.3,n,n,n
CCCCCCCCCCCCCCCC(=O)OC[C@H](COP(=O)(O)OCC[N+](C)(C)C)OC(=O)CCCCCCCC(=O)/C=C/C(=O)O,x,x,n,n
N#Cc1ccccc1S(=O)(=O)N1CCN(S(=O)(=O)c2ccccc2C#N)CC1,n,n,n,n
COc1ccc([N+](=O)[O-])cc1NC(=O)CC(C)=O,n,n,n,n
O=C(O)CCC(=O)N1N=C(c2ccccc2)CC1c1ccccc1 (configuration not stated),n,1.9,n,n
CCOC(=O)c1c(-c2ccccc2)csc1NC(=O)c1ccc(Br)cc1,n,n,n,n
COc1ccc2c(c1)C(=NNC(N)=S)c1cc(OC)ccc1-2,50,n,n,n
Cc1cc(N2CCOCC2)nc2ccc(NC(=O)c3ccncc3)cc12,48.7,n,n,n
